# The supplement of paper PMC4022240
# ± gives the standard deviation.
# T1: HaloTag-ATRX ADD domain (163-292)
# T1 chain: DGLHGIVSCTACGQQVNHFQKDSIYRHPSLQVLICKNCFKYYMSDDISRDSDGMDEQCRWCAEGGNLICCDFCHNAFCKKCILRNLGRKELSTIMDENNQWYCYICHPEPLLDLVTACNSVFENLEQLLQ
# B1: H4 16-28 K R H Rme2a Kme3 V L R D N I Q G (peptide)
# chain: KRHRKVLRDNIQG
# B2: H4 16-28 K R H Rme Kac V L R D N I Q G (peptide)
# chain: KRHRKVLRDNIQG
# B3: H4 16-28 K R H R Kme3 V L R D N I Q G (peptide)
# chain: KRHRKVLRDNIQG
# B4: H4 16-28 K R H Rme2a K V L R D N I Q G (peptide)
# chain: KRHRKVLRDNIQG
# B5: H4 16-28 K R H Rme Kme2 V L R D N I Q G (peptide)
# chain: KRHRKVLRDNIQG
# B6: H4 16-28 K R H Rme2a Kme V L R D N I Q G (peptide)
# chain: KRHRKVLRDNIQG
# B7: H4 16-28 K R H Rme2a Kac V L R D N I Q G (peptide)
# chain: KRHRKVLRDNIQG
# B8: H4 16-28 K R H Rcit Kac V L R D N I Q G (peptide)
# chain: KRHRKVLRDNIQG
# B9: H4 16-28 K R H Rme2a Kme2 V L R D N I Q G (peptide)
# chain: KRHRKVLRDNIQG
# B10: H4 16-28 K R H Rme Kme V L R D N I Q G (peptide)
# chain: KRHRKVLRDNIQG
# B11: H4 16-28 K R H Rcit Kme V L R D N I Q G (peptide)
# chain: KRHRKVLRDNIQG
# Assays:
# Experiment in all cases: peptide microarray binding signal (635 nm), min-max normalized on array (fraction of array maximum); higher = stronger binding
# Conditions in all cases: peptide region: H4 16-28
# [1] = target: T1, HaloTag-ATRX ADD domain (163-292)
# Method in brief: (§1)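 For each library, binding signal was taken as the triplicate-spot mean intensity and then min-max scaled. Spots of histone 13-mer peptide–cellulose conjugates on nitrocellulose, printed in triplicate with a Cy3 tracer, were probed for 1 h at 4°C with either biotin-labelled HaloTag reader fusions (10 nM to 1 μM) and streptavidin-Alexa Fluor 647 or rabbit histone antibodies (1:10,000 to 1:2,000) and anti-rabbit Alexa 647. Readout at 635 nm came from an Axon GenePix 4000B.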
# [2] = target: HaloTag-ING2 PHD (mouse Ing2 200-280)
# Method in brief: as §1
# [3] = target: anti-H3K4me3 antibody ab8580
# Method in brief: as §1
# [4] = target: anti-H3K9me3 antibody ab8898
# Method in brief: as §1
# [5] = peptide modifications: H4R19me2a H4K20me3, binder concentration: 1:2,000 dilution
# [6] = peptide modifications: H4R19me2a H4K20me3, binder concentration: 1:10,000 dilution
# [7] = peptide modifications: H4R19me1 H4K20ac, binder concentration: 1:2,000 dilution
# [8] = peptide modifications: H4R19me1 H4K20ac, binder concentration: 1:10,000 dilution
# [9] = peptide modifications: H4K20me3, binder concentration: 1:2,000 dilution
# [10] = peptide modifications: H4R19me2a, binder concentration: 1:2,000 dilution
# [11] = peptide modifications: H4R19me1 H4K20me2, binder concentration: 1:2,000 dilution
# [12] = peptide modifications: H4R19me1 H4K20me2, binder concentration: 1:10,000 dilution
# [13] = peptide modifications: H4R19me2a H4K20me1, binder concentration: 1:2,000 dilution
# [14] = peptide modifications: H4R19me2a H4K20me1, binder concentration: 1:10,000 dilution
# [15] = peptide modifications: H4R19me2a H4K20ac, binder concentration: 1:2,000 dilution
# [16] = peptide modifications: H4R19me2a H4K20ac, binder concentration: 1:10,000 dilution
# [17] = peptide modifications: H4R19cit H4K20ac, binder concentration: 1:2,000 dilution
# [18] = peptide modifications: H4R19cit H4K20ac, binder concentration: 1:10,000 dilution
# [19] = peptide modifications: H4R19me2a H4K20me2, binder concentration: 1:2,000 dilution
# [20] = peptide modifications: H4R19me2a H4K20me2, binder concentration: 1:10,000 dilution
# [21] = peptide modifications: H4R19me1 H4K20me1, binder concentration: 1:2,000 dilution
# [22] = peptide modifications: H4R19me1 H4K20me1, binder concentration: 1:10,000 dilution
# [23] = peptide modifications: H4R19cit H4K20me1, binder concentration: 1:2,000 dilution
# [24] = peptide modifications: H4R19cit H4K20me1, binder concentration: 1:10,000 dilution
binder,measurement,setting,value
B1,peptide microarray binding signal,"[1]; peptide modifications: H4R19me2a H4K20me3, binder concentration: 50 nM",0.0152 ± 0.00067
same,peptide microarray binding signal,"[1]; peptide modifications: H4R19me2a H4K20me3, binder concentration: 500 nM",0.0166 ± 0.00049
same,peptide microarray binding signal,"[2]; peptide modifications: H4R19me2a H4K20me3, binder concentration: 10 nM",0.0209 ± 0.00068
same,peptide microarray binding signal,"[2]; peptide modifications: H4R19me2a H4K20me3, binder concentration: 100 nM",0.0392 ± 0.009
same,peptide microarray binding signal,[3]; [5],0.0145 ± 0.0019
same,peptide microarray binding signal,[3]; [6],0.00981 ± 0.00045
same,peptide microarray binding signal,[4]; [5],0.0143 ± 0.0024
same,peptide microarray binding signal,[4]; [6],0.0104 ± 0.00022
B2,peptide microarray binding signal,"[1]; peptide modifications: H4R19me1 H4K20ac, binder concentration: 50 nM",0.00448 ± 0.00018
same,peptide microarray binding signal,"[1]; peptide modifications: H4R19me1 H4K20ac, binder concentration: 500 nM",0.00967 ± 0.0016
same,peptide microarray binding signal,"[2]; peptide modifications: H4R19me1 H4K20ac, binder concentration: 10 nM",0.00627 ± 0.00047
same,peptide microarray binding signal,"[2]; peptide modifications: H4R19me1 H4K20ac, binder concentration: 100 nM",0.00609 ± 0.00066
same,peptide microarray binding signal,[3]; [7],0.00468 ± 0.0037
same,peptide microarray binding signal,[3]; [8],0.00137 ± 1.3e-05
same,peptide microarray binding signal,[4]; [7],0.000287 ± 2.9e-06
same,peptide microarray binding signal,[4]; [8],0.001557 ± 1.5e-05
B3,peptide microarray binding signal,"[1]; peptide modifications: H4K20me3, binder concentration: 500 nM",0.000667 ± 3.7e-05
same,peptide microarray binding signal,"[2]; peptide modifications: H4K20me3, binder concentration: 100 nM",7.09e-05 ± 1.5e-06
same,peptide microarray binding signal,[3]; [9],0.000982 ± 0.00023
same,peptide microarray binding signal,[4]; [9],1.51e-05 ± 1.7e-07
B4,peptide microarray binding signal,"[1]; peptide modifications: H4R19me2a, binder concentration: 500 nM",4.76e-05 ± 5.2e-07
same,peptide microarray binding signal,"[2]; peptide modifications: H4R19me2a, binder concentration: 100 nM",0.000213 ± 2.5e-06
same,peptide microarray binding signal,[3]; [10],5.66e-05
same,peptide microarray binding signal,[4]; [10],1.51e-05 ± 1.7e-07
B5,peptide microarray binding signal,"[1]; peptide modifications: H4R19me1 H4K20me2, binder concentration: 50 nM",0.00404 ± 8.4e-05
same,peptide microarray binding signal,"[1]; peptide modifications: H4R19me1 H4K20me2, binder concentration: 500 nM",0.00943 ± 0.001
same,peptide microarray binding signal,"[2]; peptide modifications: H4R19me1 H4K20me2, binder concentration: 10 nM",0.00847 ± 0.00051
same,peptide microarray binding signal,"[2]; peptide modifications: H4R19me1 H4K20me2, binder concentration: 100 nM",0.0223 ± 0.0015
same,peptide microarray binding signal,[3]; [11],0.00219 ± 0.0001
same,peptide microarray binding signal,[3]; [12],0.002 ± 4.9e-05
same,peptide microarray binding signal,[4]; [11],0.00116 ± 9e-05
same,peptide microarray binding signal,[4]; [12],0.00254 ± 0.00041
B6,peptide microarray binding signal,"[1]; peptide modifications: H4R19me2a H4K20me1, binder concentration: 50 nM",0.00382 ± 5.3e-05
same,peptide microarray binding signal,"[1]; peptide modifications: H4R19me2a H4K20me1, binder concentration: 500 nM",0.008 ± 0.00032
same,peptide microarray binding signal,"[2]; peptide modifications: H4R19me2a H4K20me1, binder concentration: 10 nM",0.00782 ± 0.00021
same,peptide microarray binding signal,"[2]; peptide modifications: H4R19me2a H4K20me1, binder concentration: 100 nM",0.0127 ± 0.0032
same,peptide microarray binding signal,[3]; [13],0.0308 ± 0.032
same,peptide microarray binding signal,[3]; [14],0.00188 ± 8.8e-05
same,peptide microarray binding signal,[4]; [13],0.000966 ± 4.1e-05
same,peptide microarray binding signal,[4]; [14],0.0015 ± 4.4e-05
B7,peptide microarray binding signal,"[1]; peptide modifications: H4R19me2a H4K20ac, binder concentration: 50 nM",0.003699 ± 3e-05
same,peptide microarray binding signal,"[1]; peptide modifications: H4R19me2a H4K20ac, binder concentration: 500 nM",0.006
same,peptide microarray binding signal,"[2]; peptide modifications: H4R19me2a H4K20ac, binder concentration: 10 nM",0.00871 ± 0.00039
same,peptide microarray binding signal,"[2]; peptide modifications: H4R19me2a H4K20ac, binder concentration: 100 nM",0.0218 ± 0.0012
same,peptide microarray binding signal,[3]; [15],0.000774 ± 2.5e-05
same,peptide microarray binding signal,[3]; [16],0.00171 ± 3.3e-05
same,peptide microarray binding signal,[4]; [15],0.0004379 ± 4.2e-06
same,peptide microarray binding signal,[4]; [16],0.001211 ± 1.2e-05
B8,peptide microarray binding signal,"[1]; peptide modifications: H4R19cit H4K20ac, binder concentration: 50 nM",0.00511 ± 4.9e-05
same,peptide microarray binding signal,"[1]; peptide modifications: H4R19cit H4K20ac, binder concentration: 500 nM",0.00829 ± 0.00052
same,peptide microarray binding signal,"[2]; peptide modifications: H4R19cit H4K20ac, binder concentration: 10 nM",0.00633 ± 0.0001
same,peptide microarray binding signal,"[2]; peptide modifications: H4R19cit H4K20ac, binder concentration: 100 nM",0.0106 ± 0.00059
same,peptide microarray binding signal,[3]; [17],0.000736 ± 6.2e-05
same,peptide microarray binding signal,[3]; [18],0.00137 ± 1.3e-05
same,peptide microarray binding signal,[4]; [17],0.0004832 ± 4.6e-06
same,peptide microarray binding signal,[4]; [18],0.00196 ± 3.7e-05
B9,peptide microarray binding signal,"[1]; peptide modifications: H4R19me2a H4K20me2, binder concentration: 50 nM",0.0248 ± 0.0013
same,peptide microarray binding signal,"[1]; peptide modifications: H4R19me2a H4K20me2, binder concentration: 500 nM",0.0149 ± 0.00068
same,peptide microarray binding signal,"[2]; peptide modifications: H4R19me2a H4K20me2, binder concentration: 10 nM",0.0209 ± 0.0011
same,peptide microarray binding signal,"[2]; peptide modifications: H4R19me2a H4K20me2, binder concentration: 100 nM",0.0188 ± 0.00076
same,peptide microarray binding signal,[3]; [19],0.00119 ± 1.7e-05
same,peptide microarray binding signal,[3]; [20],0.00348 ± 4.9e-05
same,peptide microarray binding signal,[4]; [19],0.00113 ± 8.4e-05
same,peptide microarray binding signal,[4]; [20],0.00427 ± 0.00011
B10,peptide microarray binding signal,"[1]; peptide modifications: H4R19me1 H4K20me1, binder concentration: 50 nM",0.00552 ± 0.00017
same,peptide microarray binding signal,"[1]; peptide modifications: H4R19me1 H4K20me1, binder concentration: 500 nM",0.01 ± 0.00041
same,peptide microarray binding signal,"[2]; peptide modifications: H4R19me1 H4K20me1, binder concentration: 10 nM",0.00961 ± 0.00044
same,peptide microarray binding signal,"[2]; peptide modifications: H4R19me1 H4K20me1, binder concentration: 100 nM",0.0145 ± 0.0033
same,peptide microarray binding signal,[3]; [21],0.0027 ± 0.00027
same,peptide microarray binding signal,[3]; [22],0.002511 ± 2.2e-05
same,peptide microarray binding signal,[4]; [21],0.00143 ± 4.1e-05
same,peptide microarray binding signal,[4]; [22],0.002133 ± 2e-05
B11,peptide microarray binding signal,"[1]; peptide modifications: H4R19cit H4K20me1, binder concentration: 50 nM",0.00693 ± 7.8e-05
same,peptide microarray binding signal,"[1]; peptide modifications: H4R19cit H4K20me1, binder concentration: 500 nM",0.00933 ± 0.00036
same,peptide microarray binding signal,"[2]; peptide modifications: H4R19cit H4K20me1, binder concentration: 10 nM",0.0107 ± 0.00018
same,peptide microarray binding signal,"[2]; peptide modifications: H4R19cit H4K20me1, binder concentration: 100 nM",0.0139 ± 0.00037
same,peptide microarray binding signal,[3]; [23],0.00145 ± 4.8e-05
same,peptide microarray binding signal,[3]; [24],0.002853 ± 2.4e-05
same,peptide microarray binding signal,[4]; [23],0.000785 ± 4.4e-05
same,peptide microarray binding signal,[4]; [24],0.002479 ± 2.2e-05
